Laboratory results from PubChem BioAssay AID1159580 (chemical genetic matrix, 2015).
The campaign covered roughly 5,500 compounds. About 2,000 (36%) were called active. Roughly 18% stayed inconclusive and do not appear here. Cut-off read from the data, not from the text of the source: active = normalized growth mostly below about 0.91 (no sharp cut-off); inconclusive = no clear call, values can overlap the other calls; inactive = mostly above about 0.92. This is one part of the list.

Assay: chemical genetic growth profiling, strain panel (AID 1159580);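 note: tested at 20 µM; growth read once vehicle control cultures reached saturation at 30 °C; 1 = growth at the plate median or of vehicle wells; lower values mean less growth of the strain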
Details: S. cerevisiae deletion strains, growth OD
[1] = locus YDL101C, strain DUN1, active compounds read low
[2] = locus YHR030C, strain SLT2, active compounds read low
[3] = locus YNL153C, strain GIM3, active compounds read low
[4] = locus YNL322C, strain KRE1, active compounds read low

Measured: normalized growth

O=C(Nc1ccccc1C(=O)NC1CCCCNC1=O)c1cccs1 (configuration not stated)
inactive: locus YAL013W, strain DEP1, active compounds read low 1 | locus YBR229C, strain ROT2, active compounds read low 1.01 | [1] 1 | locus YDL134C, strain PPH21, active compounds read low 1.01 | locus YDR150W, strain NUM1, active compounds read low 0.996 | locus YEL061C, strain CIN8, active compounds read low 1.01 | locus YGR078C, strain PAC10, active compounds read low 1 | [2] 1.02 | locus YHR087W, strain rtc3, active compounds read low 1.02 | locus YJL187C, strain SWE1, active compounds read low 1.01 | locus YJR043C, strain POL32, active compounds read low 0.972 | locus YJR075W, strain HOC1, active compounds read low 1.02 | locus YLR039C, strain RIC1, active compounds read low 1.06 | locus YLR058C, strain SHM2 (second series), active compounds read low 1 | locus YLR085C, strain ARP6, active compounds read low 1.01 | locus YLR262C, strain YPT6, active compounds read low 1.03 | locus YML094W, strain GIM5, active compounds read low 1.02 | locus YMR219W, strain ESC1, active compounds read low 1.01 | locus YMR263W, strain SAP30, active compounds read low 1.01 | [3] 1 | locus YNL298W, strain CLA4 (second series), active compounds read low 1.03 | [4] 1 | locus YNR030W, strain Alg12, active compounds read low 1.02 | locus YPL055C, strain LGE1, active compounds read low 0.998 | locus YPL241C, strain CIN2, active compounds read low 1.03 | locus YPR135W, strain CTF4, active compounds read low 1.01

O=C(O)[C@@H]1C[C@H](C(=O)O)N1
inactive: locus YAL040C, strain CLN3, active compounds read low 0.943 | locus YCL061C, strain MRC1 (second series), active compounds read low 0.984 | locus YDR363W, strain ESC2, active compounds read low 1.06 | locus YER002W, strain NOP16, active compounds read low 0.988 | [3] 0.986 | locus YNL175C, strain NOP13, active compounds read low 0.99 | locus YNL197C, strain WHI3, active compounds read low 0.967 | locus YNL224C, strain SQS1, active compounds read low 0.965 | [4] 0.987 | locus YOR083W, strain WHI5 (second series), active compounds read low 0.973

O=C(NCc1ccco1)c1ccc(Oc2cc(Cl)cc(Cl)c2)o1
inactive: locus YAR019C, strain CDC15, active compounds read low 0.961 | locus YBL105C, strain PKC1, active compounds read low 0.96 | locus YBR135W, strain CKS1, active compounds read low 0.964 | locus YBR136W, strain MEC1, active compounds read low 0.964 | locus YBR160W, strain CDC28, active compounds read low 0.967 | locus YDL017W, strain CDC7, active compounds read low 0.969 | locus YDL028C, strain MPS1, active compounds read low 0.967 | [1] 0.964 | locus YDL108W, strain KIN28, active compounds read low 0.96 | locus YDL132W, strain cdc53, active compounds read low 0.957 | locus YDL214C, strain PRR2, active compounds read low 0.936 | locus YDR052C, strain DBF4, active compounds read low 0.968 | locus YDR054C, strain cdc34, active compounds read low 0.957 | locus YDR226W, strain ADK1, active compounds read low 0.959 | locus YDR477W, strain SNF1, active compounds read low 0.952 | locus YER123W, strain YCK3, active compounds read low 0.932 | locus YER133W, strain GLC7, active compounds read low 0.932 | locus YFL009W, strain cdc4, active compounds read low 0.957 | locus YFL029C, strain CAK1, active compounds read low 0.951 | locus YFR003C, strain YPI1, active compounds read low 0.962 | locus YFR019W, strain FAB1, active compounds read low 0.96 | locus YFR028C, strain CDC14, active compounds read low 0.957 | locus YGR040W, strain KSS1, active compounds read low 0.948 | locus YGR052W, strain FMP48, active compounds read low 0.95 | locus YGR092W, strain DBF2, active compounds read low 0.957 | [2] 1.05 | locus YHR079C, strain IRE1, active compounds read low 1 | locus YHR082C, strain KSP1, active compounds read low 0.994 | locus YHR205W, strain SCH9, active compounds read low 0.952 | locus YIL147C, strain SLN1, active compounds read low 0.964 | locus YJL095W, strain BCK1, active compounds read low 0.931 | locus YJL128C, strain PBS2, active compounds read low 0.914 | locus YJL157C, strain FAR1, active compounds read low 0.941 | locus YJR016C, strain ILV3, active compounds read low 0.955 | locus YJR066W, strain TOR1 (second series), active compounds read low 0.974 | locus YJR066W, strain TOR1, active compounds read low 1.03 | locus YKL048C, strain ELM1, active compounds read low 0.939 | locus YKL067W, strain YNK1, active compounds read low 0.945 | locus YKL101W, strain HSL1, active compounds read low 0.917 | locus YKL193C, strain SDS22, active compounds read low 0.958 | locus YKL203C, strain TOR2, active compounds read low 1.01 | locus YLR133W, strain CKI1, active compounds read low 0.931 | locus YLR403W, strain SFP1, active compounds read low 0.968 | locus YML070W, strain DAK1, active compounds read low 0.94 | locus YMR001C, strain CDC5, active compounds read low 0.956 | locus YMR205C, strain PFK2 (second series), active compounds read low 0.942 | locus YMR277W, strain FCP1, active compounds read low 0.958 | locus YNL006W, strain LST8, active compounds read low 0.971 | locus YNL020C, strain ARK1, active compounds read low 0.939 | locus YNL161W, strain CBK1, active compounds read low 0.967 | locus YNL183C, strain NPR1, active compounds read low 0.963 | locus YNL207W, strain RIO2, active compounds read low 0.947 | locus YNL222W, strain SSU72, active compounds read low 0.964 | locus YNL307C, strain MCK1 (second series), active compounds read low 0.93 | locus YOL078W, strain AVO1, active compounds read low 0.953 | locus YOL136C, strain PFK27, active compounds read low 0.907 | locus YOR061W, strain CKA2, active compounds read low 0.942 | locus YOR119C, strain RIO1, active compounds read low 1.01 | locus YOR231W, strain MKK1, active compounds read low 0.883 | locus YOR329C, strain SCD5, active compounds read low 0.965 | locus YPL031C, strain PHO85, active compounds read low 0.942 | locus YPL153C, strain RAD53, active compounds read low 0.969 | locus YPL204W, strain HRR25, active compounds read low 0.941 | locus YPL209C, strain IPL1, active compounds read low 0.961 | locus YPL256C, strain CLN2, active compounds read low 0.906 | locus YPR025C, strain CCL1, active compounds read low 0.961 | locus YPR106W, strain ISR1, active compounds read low 0.958 | locus YPR111W, strain DBF20, active compounds read low 0.949 | strain NNK1, active compounds read low 0.942 | strain TSCII, active compounds read low 0.955
active: locus YLR113W, strain HOG1, active compounds read low 0.761
